LRH-1 inv ag: LRH-1 (NR5A2) inverse agonists, primary screen, cell-based, luminescence, HEK293T, StAR-luciferase reporter | Nuclear receptor subfamily 5 group A member 2 (Homo sapiens), O00482 | LRH-1 transfected, 24 h | inhibition, % at 3.6 µM | 360,000 tested, 0.13% active | AID 602396, 2012;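 active = inhibition above the mean inhibition of all tested compounds plus 3 SD, cut at about 73% in these data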;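 also: 0% = DMSO wells and 100% = reporter-only cells lacking LRH-1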
LMP1 NFkB inh: EBV LMP1-driven NF-kappaB luciferase reporter inhibitors, primary screen, cell-based, luminescence, single point. LMP1-induced NF-kappaB luciferase reporter cells. inhibition, % at 12.5 µM. 350,000 tested, 0.69% active; in the data active = inhibition above about 41%; inconclusive = no clear call, values can overlap the other calls;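 also: 0% = neutral control wells and 100% = reference inhibitor control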
Shn3 3UTR inh: reduction of Shn3 3'UTR firefly luciferase signal, primary screen, Schnurri-3 inhibitor project, cell-based, Clone20 osteoblasts, set 2. Clone20 osteoblast Shn3 3'UTR firefly luciferase, 24 h. inhibition, % at 12.5 µM. 360,000 tested, 0.52% active. AID 588674, 2011;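 active = mean inhibition of at least 75% with every replicate also reaching 75%; inconclusive = mean inhibition at least 75% but some replicate below; inactive = mean inhibition below 75%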;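 also: 0% = median of neutral control wells and 100% = pilot-screen positive control compound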
SRC1 inh: SRC1 coactivator transcriptional activity inhibitors, primary screen, cell-based, luminescence. HEK293 GAL4-SRC1 luciferase reporter. inhibition, % at 3.6 µM. 360,000 tested, 0.12% active. AID 588354, 2011;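 active = inhibition above the campaign mean plus 3 SD, with each screening campaign given its own cutoff, cut at about 60% in these data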;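 also: 0% = DMSO treated cells and 100% = gossypol at 36 µM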
SRC2 inh: inhibition of GAL4-SRC2 driven luciferase reporter, primary screen, SRC2 inhibitor project, cell-based, luminescence | Nuclear receptor coactivator 2 (Homo sapiens), Q15596 | HEK293 GAL4-SRC2 luciferase reporter | inhibition, % at 9 µM | 370,000 tested, 0.17% active;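 active = inhibition above the mean inhibition of all tested compounds plus 3 SD, set per campaign, cut at about 52% in these data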;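 also: 0% = DMSO treated cells and 100% = cells given Gossypol at 36 µM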
NCOA3 inh: SRC3 coactivator transcriptional activity inhibitors, primary screen, cell-based, luminescence. Nuclear receptor coactivator 3 (Homo sapiens), Q9Y6Q9. HEK293 GAL4-SRC3 luciferase reporter. inhibition, % at 3.6 µM. 360,000 tested, 0.17% active. AID 588352, 2011;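 active = inhibition above a per-campaign cutoff, the mean of all compounds plus 3 SD, cut at about 60% in these data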;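 also: 0% = DMSO-treated cells and 100% = gossypol-treated cells at 36 µM; higher means less SRC3-driven luciferase light from the GAL4 reporter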
Target sequence (Q9Y6Q9 whole entry, looked up, the tested form may be a part): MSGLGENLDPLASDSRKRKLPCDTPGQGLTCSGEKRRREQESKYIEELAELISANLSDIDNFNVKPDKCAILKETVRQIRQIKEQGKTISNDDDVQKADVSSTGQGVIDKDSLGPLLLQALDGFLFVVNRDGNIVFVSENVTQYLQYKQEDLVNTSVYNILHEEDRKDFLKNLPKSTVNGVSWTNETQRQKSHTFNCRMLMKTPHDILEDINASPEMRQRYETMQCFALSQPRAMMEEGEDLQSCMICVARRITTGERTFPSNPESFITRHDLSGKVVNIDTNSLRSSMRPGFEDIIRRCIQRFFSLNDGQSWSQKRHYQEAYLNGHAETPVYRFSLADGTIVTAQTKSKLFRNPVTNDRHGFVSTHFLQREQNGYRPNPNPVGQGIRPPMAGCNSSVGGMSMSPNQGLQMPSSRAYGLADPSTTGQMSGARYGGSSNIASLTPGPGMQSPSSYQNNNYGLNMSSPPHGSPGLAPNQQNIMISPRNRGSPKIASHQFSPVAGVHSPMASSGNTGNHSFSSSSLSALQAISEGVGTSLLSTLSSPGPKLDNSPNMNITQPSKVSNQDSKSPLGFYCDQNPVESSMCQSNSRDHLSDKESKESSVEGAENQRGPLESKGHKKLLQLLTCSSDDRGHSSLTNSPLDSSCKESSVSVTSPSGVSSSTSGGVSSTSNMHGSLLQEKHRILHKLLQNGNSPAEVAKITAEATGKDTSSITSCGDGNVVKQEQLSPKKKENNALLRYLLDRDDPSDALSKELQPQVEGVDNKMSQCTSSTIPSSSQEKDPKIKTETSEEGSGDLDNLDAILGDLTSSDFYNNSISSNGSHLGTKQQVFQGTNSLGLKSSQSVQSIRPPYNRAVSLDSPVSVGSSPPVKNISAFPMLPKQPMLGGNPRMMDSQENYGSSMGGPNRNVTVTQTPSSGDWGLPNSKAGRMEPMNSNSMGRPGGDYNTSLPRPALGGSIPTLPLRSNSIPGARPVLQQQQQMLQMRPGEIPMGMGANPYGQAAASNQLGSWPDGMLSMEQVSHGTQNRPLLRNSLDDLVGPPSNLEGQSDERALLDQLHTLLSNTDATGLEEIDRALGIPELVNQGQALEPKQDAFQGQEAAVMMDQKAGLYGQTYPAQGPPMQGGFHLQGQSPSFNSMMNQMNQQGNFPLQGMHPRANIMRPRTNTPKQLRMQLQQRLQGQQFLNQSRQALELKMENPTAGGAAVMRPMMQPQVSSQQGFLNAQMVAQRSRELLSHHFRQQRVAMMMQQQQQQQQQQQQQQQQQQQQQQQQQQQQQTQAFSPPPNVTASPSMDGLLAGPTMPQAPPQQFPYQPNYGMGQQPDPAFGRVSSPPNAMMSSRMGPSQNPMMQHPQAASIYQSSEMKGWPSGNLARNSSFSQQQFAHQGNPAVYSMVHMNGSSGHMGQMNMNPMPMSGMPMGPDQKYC
Numbers without * were called inactive; ? = inconclusive; · = no result shown. The list is not random: actives were taken first. Their share in the collection is about 1.2%.

SMILES | LRH-1 inv ag | LMP1 NFkB inh | Shn3 3UTR inh | SRC1 inh | SRC2 inh | NCOA3 inh
Cc1nc2c(O)c3c(c(O)c2nc1C)C1C=CC3CC1 | 95* | 68* | 97* | 89* | 62* | 91*
O=C(Nc1ccc(-c2nc3cccnc3s2)cc1)C1CCCO1 (stereo unspecified) | -80 | 65* | 83 | -36 | 30 | -15
COC(=O)CCC(=O)N1C2=NC3=C(C(=O)N(Cc4ccc5c(c4)OCO5)C3=O)C3N(C)c4ccccc4[C@]23C[C@H]1CO (stereo partly specified) | · | · | · | · | -5 | ·
Cc1nc(-c2ccc(NC(=O)c3ccco3)cc2)cs1 | -41 | 64* | 67 | -27 | 43 | -3
O=C(CCl)N1N=C(c2cccs2)CC1c1ccco1 (stereo unspecified) | -2 | -9 | -19 | 35 | 60* | 41
CCOc1ccc(N2CC(O)=C(c3nc4ccccc4c(=O)[nH]3)C2=N)cc1 | 0 | 46* | 4 | -4 | -7 | -2
CCOC(=O)c1ccc(CC(=O)c2ccc(O)cc2O)o1 | 8 | 51* | -16 | -14 | 14 | 26
Cc1cc(N/C=C/C(=O)c2ccccc2)ccc1Br | -74 | -88 | -33 | -94 | -78 | -83
Cc1cc(C)nc(N/C(=N\S(=O)(=O)Cc2ccccc2)Nc2ccccc2Br)n1 | -1 | 55* | 24 | 6 | -1 | 14
O=C(c1c(F)cccc1F)N1CCC(Oc2cccnc2)CC1 | · | · | · | · | -1 | ·
Cc1ccc(-n2ncc(Br)c(Br)c2=O)cc1 | 4 | 19 | 96* | -24 | · | -21
COC(=O)C1=C(C)N(Cc2ccccc2C(F)(F)F)C(=NCc2ccc(OC)cc2)NC1c1ccc(F)cc1 (stereo unspecified) | · | · | · | · | -22 | ·
CC(C)CN1C(=O)[C@]2(CC(=O)N(C)C2c2ccccc2)c2cc(-n3cc(C4=CCCCC4)nn3)ccc21 (stereo partly specified) | · | · | · | · | 15 | ·
CCc1ccccc1NC(=O)CN(C)C(=O)Cn1ncc(Cl)c(Cl)c1=O | -26 | 71* | 64 | -5 | -16 | 20
CCOC(=O)C1=C(C(=O)OCC)C2N(Cc3ccc(C(F)(F)F)cc3)c3ccccc3[C@@]23C[C@@H](C(=O)OC)N(S(=O)(=O)c2ccc(OC)cc2)C3=N1 (stereo partly specified) | · | · | · | · | 14 | ·
OCCN(CCO)CC(O)COCCC12CC3CC(CC(C3)C1)C2 (stereo unspecified) | 6 | 73* | 4 | -4 | -9 | 8
O=C(CCNc1ccc(F)cc1)c1cc2ccccc2o1 | -10 | -17 | -13 | -25 | -23 | -5
Cc1cc(N2CCN(CC(C)(C)O)C[C@H]2C)ccc1N1CCN(Cc2ccccc2)[C@@H](C)C1 | · | · | · | · | 17 | ·
Cc1nn(C(C)(C)C)c(C)c1/C=N/OC(=O)Nc1ccc(Cl)c(Cl)c1 | 25 | 47* | · | 60 | 70* | 79*
COc1ccc(Cn2c(O)c(C=Nc3ccc(OC)cc3)c3ccccc3c2=O)cc1 | 0 | 7 | 25 | 1 | 15 | 3
CCN(CC)Cc1cc(C(C)(C)C)cc(N2CCOCC2)c1O | 0 | 4 | 6 | -10 | -9 | -17
Cc1cc(=O)oc2cc(Oc3ncccn3)ccc12 | -8 | 45* | 3 | 14 | -5 | -4
CC(=O)OC[C@]12CC[C@H]3[C@@](C)(CC[C@H]4C(C)(C)CCC[C@]34C)[C@@H]1CC(C1=CC(=O)OC1O)O2 (stereo partly specified) | 103* | · | 98* | 80* | 80* | 85*
Cc1sc2ncnc(NCC3COc4ccccc4O3)c2c1C (stereo unspecified) | 42 | 49* | 74 | 26 | 24 | 30
Cc1cc(C(=O)N/N=C/c2cc(N=Nc3ccccc3)ccc2O)n[nH]1 | 6 | -10 | 87* | 23 | · | 42
SMILES | LRH-1 inv ag | LMP1 NFkB inh | Shn3 3UTR inh | SRC1 inh | SRC2 inh | NCOA3 inh
CCNC(=S)NNC(=O)c1cc(-c2ccc(OCC)cc2)nc2ccccc12 | -114 | 57* | 8 | -78 | -63 | -82
Cc1cc(C)c2sc(N(CCCN(C)C)C(=O)c3ccc(S(=O)(=O)N4CCc5ccccc5C4)cc3)nc2c1 | -36 | -109 | -28 | -4 | · | -12
COc1ccc(C(=O)Nc2nc3ccccc3s2)c(OC)c1 | 93* | 85* | 93* | 89* | 93* | 91*
O=C(Nc1ccc2c(c1)OCO2)OC1CCC12CCCCC2 (stereo unspecified) | · | · | · | · | -87 | ·
COc1ccccc1C(=O)Nc1nc(-c2ccc(S(=O)(=O)N3CCOCC3)cc2)cs1 | 82* | 29 | 89* | 85* | 74* | 89*
N#Cc1c(Oc2ccc3ccccc3c2)sc(C(=O)c2ccccc2)c1N | -3 | 58* | 8 | 5 | 5 | 32
Cc1ccccc1NC(=O)[C@H]1CC(=O)O[C@@H]1c1ccccc1 | · | · | · | · | 13 | ·
CN(C)c1ccc(/C=C/c2nc3ccccc3c(=O)[nH]2)cc1 | -115 | 48* | 60 | -123 | -94 | -118
CC1CCc2nc(NC(=O)c3ccco3)sc2C1 (stereo unspecified) | -34 | 60* | 49 | -47 | 40 | -10
CCOC(=O)C1=NOC(C(=O)NCc2ccccc2)(C(=O)c2ccc(OC)cc2)C1 (stereo unspecified) | · | · | · | · | -8 | ·
CC(=O)N(C)/C=C1\Sc2ccccc2C1=O | 4 | -9 | 1 | -15 | -9 | 1
CCN(C[C@H]1[C@@H](c2ccc(C3=CCCC3)cc2)[C@H](CO)N1Cc1ccccn1)S(=O)(=O)c1ccccc1[N+](=O)[O-] | · | · | · | · | 0 | ·
Cc1ccc(NC(=O)[C@@H](Cc2ccccc2)NC(=O)[C@H]2O[C@@H](n3ccc(=O)[nH]c3=O)[C@H](O)[C@@H]2O)cc1C | · | · | · | · | 4 | ·
Cc1cnc(NC(=O)c2sc3ccccc3c2Cl)s1 | -146 | 17 | 18 | -128 | -101 | -142
O=c1cc(C2CCCCC2)[nH]c(=O)[nH]1 | 41 | 52* | 1 | -10 | 0 | -1
COC(=O)C1=C(C)NC2=C(C(=O)c3ccccc32)C1c1cccc(OC)c1 (stereo unspecified) | 5 | 10 | 18 | 4 | 12 | 19
CCOC(=O)CC[C@@]1(C(=O)OCC)C[C@@H](CC(=O)NCc2ccc(OC)c(OC)c2)C(=O)N2CCCC=C21 | · | · | · | · | -15 | ·
NN1C(=O)NC(c2ccccc2)(c2ccccc2)C1=O | 2 | 8 | 9 | 15 | -35 | 5
COCc1nnc(NC(=O)c2ccc(S(=O)(=O)N3CCCc4ccccc43)cc2)o1 | 6 | -11 | 16 | 0 | -5 | -7
CN(c1ccccc1)c1ccc(/C=C/[N+](=O)[O-])cc1 | 19 | 18 | 94* | -17 | -38 | -12

Assay outcomes as filed in PubChem.
